# High-throughput results (PubChem BioAssay)
# Only some compounds are listed: those with a hit (about 5.4% of all), similar ones and a draw of the others.
# MPTP block: blocks calcium-induced mitochondrial swelling. isolated mouse mitochondria, Ca2+ swelling absorbance, 30 min. actives 1.4% (n = 360,000). inhibition, % at 10 µM;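 active = inhibition of 50% or more, scaled per plate between neutral and stimulator controls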
# Calb FLC: affects C. albicans growth with fluconazole | C. albicans CaCi-2 (fluconazole-resistant clinical isolate) + fluconazole, Alamar Blue growth, 48 h | growth inhibition, % (test concentration not listed) | actives 0.57% (n = 300,000);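 active = growth inhibition above about 58% in most replicates, limit read from the data, passing the limit was not always enough; inconclusive = exactly half the replicates above a set limit; inactive = most replicates below a set limit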;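 also: all wells also contain fluconazole at 8 µg/ml as a sub-toxic cotreatment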
# Beta apoptosis: beta cell apoptosis inhibition. INS-1E cytokine-induced death, ATP luminescence, 48 h; percent of positive-control rescue, neutral wells zero. protection from apoptosis, % (test concentration not listed). actives 0.8% (n = 300,000). AID 435005;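 active = Every replicate reaches about 75%, or at least half do and their mean reaches it too, limit read from the data; inconclusive = At least half of replicates reach the limit but their mean does not; inactive = Under half of replicates reach the limit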;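 also: higher means more ATP so stronger rescue from cytokine killing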
# SKKanGAS inh: inhibitors of SKKanGAS S. pyogenes growth in kanamycin (SK-promoter or general growth effect); actives 1.3% (n = 300,000); BacTiter-Glo, 6 h; inhibition, % at 7.5 µM;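 active = mean replicate score, as percent of positive control median, at least 50; inconclusive = mean below 50 but one replicate at or above 50; inactive = mean and every replicate below 50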;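 also: strain carries kanamycin resistance gene driven by streptokinase promoter and grows in 40 µg/ml kanamycin; loss of luminescence reflects streptokinase promoter inhibition or plain growth inhibition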
# Mdm2 MdmX PPI: inhibitors of human Mdm2/MdmX interaction; SaOS-2 split-luciferase Mdm2/MdmX complementation, luminescence; O15151+Q00987; actives 3% (n = 330,000); inhibition, % at 8 µM;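 active = inhibition of at least 50% at 8 µM in the primary screen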
# Target sequence (O15151 whole entry, looked up): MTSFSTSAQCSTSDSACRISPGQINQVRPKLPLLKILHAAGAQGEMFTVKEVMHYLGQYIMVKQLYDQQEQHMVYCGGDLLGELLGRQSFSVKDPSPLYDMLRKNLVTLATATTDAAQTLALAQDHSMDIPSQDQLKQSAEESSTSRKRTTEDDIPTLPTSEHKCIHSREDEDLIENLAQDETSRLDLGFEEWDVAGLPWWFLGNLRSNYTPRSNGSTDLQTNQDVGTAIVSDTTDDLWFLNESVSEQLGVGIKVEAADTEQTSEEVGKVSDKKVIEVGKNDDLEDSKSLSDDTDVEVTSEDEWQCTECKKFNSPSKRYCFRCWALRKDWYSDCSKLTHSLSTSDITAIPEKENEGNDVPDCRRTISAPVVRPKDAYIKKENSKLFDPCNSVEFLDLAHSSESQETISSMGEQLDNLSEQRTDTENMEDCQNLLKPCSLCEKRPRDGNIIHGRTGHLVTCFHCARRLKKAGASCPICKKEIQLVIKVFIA
# Target sequence (Q00987 whole entry, looked up): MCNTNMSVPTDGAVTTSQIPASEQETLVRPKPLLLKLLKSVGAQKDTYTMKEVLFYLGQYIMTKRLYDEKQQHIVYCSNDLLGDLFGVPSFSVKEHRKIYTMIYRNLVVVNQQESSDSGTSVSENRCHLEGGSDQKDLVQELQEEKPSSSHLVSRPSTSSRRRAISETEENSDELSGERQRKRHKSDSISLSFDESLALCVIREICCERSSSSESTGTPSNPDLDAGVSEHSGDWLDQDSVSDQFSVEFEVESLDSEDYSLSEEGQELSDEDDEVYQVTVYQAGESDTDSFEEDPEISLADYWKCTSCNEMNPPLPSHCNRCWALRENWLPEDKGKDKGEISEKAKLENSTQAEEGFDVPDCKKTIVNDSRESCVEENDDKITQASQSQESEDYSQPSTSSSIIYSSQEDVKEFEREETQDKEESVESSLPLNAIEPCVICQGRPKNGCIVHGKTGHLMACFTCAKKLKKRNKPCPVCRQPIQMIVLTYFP
# CSC inhib: blocks cancer stem cells; actives 1.1% (n = 300,000); inhibition, % at 7.5 µM; cancer stem cell-like cells viability, luminescence; in the data active = inhibition above about 75%; inconclusive = no clear call, values can overlap the other calls; tested in HMLE shEcad cells
# Hits are given with their value; n = inactive; u = inconclusive; x = not tested or not shown.
SMILES,MPTP block,Calb FLC,Beta apoptosis,SKKanGAS inh,Mdm2 MdmX PPI,CSC inhib
COc1ccc(NCC(=O)N/N=C/c2cc([N+](=O)[O-])ccc2N2CCCC2)cc1,n,n,n,n,n,n
O=C(Nc1nnc(-c2cccs2)o1)c1cccc(F)c1,n,87.5,n,85.0,n,n
Fc1ccc(N/N=C/c2ccncc2)c(F)c1,n,u,n,n,n,89.9
COC(=O)c1sc2nc(C)cc(C)c2c1N,n,n,x,n,n,n
CCCOC(=O)c1ccc(Oc2cn[nH]c2-c2ccc(OCC)cc2O)cc1,n,n,n,78,n,n
O=C(Nc1ccccc1Cl)c1ccc([N+](=O)[O-])o1,n,100,n,n,n,n
COc1ccc(NC(=O)C(Cl)=C(Cl)Cl)cn1,n,n,x,n,n,x
CCOC(=O)c1ccc(NC(=S)Nc2cccc(N)n2)cc1,n,n,n,58,n,n
CCN(CC)CCNC(=O)c1ccc(NC(=O)C2CCN(S(=O)(=O)c3ccc4c(c3)OCCO4)CC2)cc1,n,n,n,n,n,x
CCc1nn(C(C)C(=O)N2CCN(c3ccc(OC)cc3)CC2)c(=O)c2cc3occc3n12 (configuration not stated),n,n,n,n,n,n
CCc1ccc(S(=O)(=O)Nc2ccc(O)c3ccccc23)cc1,n,n,u,n,n,92
O=C(CCNS(=O)(=O)c1ccccc1)OCc1nc2ccsc2c(=O)[nH]1,n,n,n,n,n,n
N=c1n(Cc2ccccc2Cl)c2ccccc2n1CC(O)c1ccco1 (configuration not stated),n,n,n,n,n,n
COc1cccc(C(=O)Nc2ccc3c(C)cc(=O)oc3c2)c1,n,n,n,n,n,n
Cc1ccc(CNC(=O)c2cc(C)nn2-c2ccccc2)cc1,n,n,n,n,n,n
O=C(Nc1nc(-c2nc3ccccc3s2)cs1)C1COc2ccccc2O1 (configuration not stated),n,n,n,76,n,n
N#CC(C#N)=C1C=CC=CN1/C(=C\c1ccco1)C(=O)c1ccc(-c2ccccc2)cc1,n,x,n,x,x,75
Cc1ccc2nc(-c3ccc(-c4cccc(Cl)c4)cc3)c(NCc3ccccc3)n2c1,n,n,121,n,n,91
CCCCCc1c(-c2ccccc2F)ncn1CCc1ccccc1OC,n,x,x,x,x,x
O=C(O)Cc1ccc(NC(=O)COc2ccc3ccccc3c2)cc1,n,n,x,n,n,x
COC(=O)c1ccc2nc(-c3cccc(Br)c3)c(CC3CCCCC3)n2c1,n,x,x,x,x,x
COc1ccc(/C=C/c2c([N+](=O)[O-])c(=O)n(C)c(=O)n2C)cc1OC,n,n,n,n,n,n
O=C(CC(=O)Nc1cccnc1)Nc1cccnc1,n,n,n,n,n,n
COc1ccc(C(=O)Cn2nnc(-c3ccccc3NC(=O)c3ccco3)n2)cc1,n,n,n,55,n,n
O=C(Nc1ccc(Cl)c(Cl)c1)N1CCOCC1,n,n,n,n,n,n
SMILES,MPTP block,Calb FLC,Beta apoptosis,SKKanGAS inh,Mdm2 MdmX PPI,CSC inhib
Cc1cc(C)c2nc(SCC(=O)NCC3CCCO3)c(C#N)cc2c1 (configuration not stated),n,n,n,n,n,n
CCOc1cc(/C=N/NC(=O)C(N)=O)cc(Br)c1O,n,n,n,n,n,n
COc1ccc(C(c2c(O)ccc3ccccc23)N2CCOCC2)c(OC)c1 (configuration not stated),n,87,n,n,n,101
CC1CCc2c(nc3ncnn3c2NCCc2ccccc2F)C1 (configuration not stated),n,n,n,n,n,n
CSc1nc2sc3c(c2c(=O)n1CC(C)C)CC(C)(C)OC3,n,n,n,n,n,75
Oc1ccc2ccccc2c1C=NNc1ccccn1,n,x,x,x,x,x
COCCn1c(=O)[nH]c2cc(C(=O)N3CCN(c4ccccc4F)CC3)ccc2c1=O,n,n,n,n,n,n
COc1ccc(CN2CC(C(=O)NCC3CCCO3)CC2=O)cc1 (configuration not stated),n,n,n,n,n,x
CC(C)(C)NCCOCCOc1ccc(Cl)cc1C(C)(C)C,n,n,n,n,n,n
CCOC(=O)c1ccccc1NC(=O)C1CC(=O)N(C2CCCCC2)C1 (configuration not stated),n,n,n,n,n,n
COC(=O)c1c(NC(=O)CN(C)CC(=O)Nc2ccc(C)cc2)sc2c1CCC(C)C2 (configuration not stated),n,x,n,x,n,x
O=C(NNc1ccccc1)C(=O)NNS(=O)(=O)c1ccc([N+](=O)[O-])cc1,n,n,n,n,n,92.5
Cc1nn(Cc2ccc(C(=O)Nc3nc4c(C)cccc4s3)o2)c(C)c1Br,n,n,n,57.6,n,n
